# Results taken from PubChem BioAssay (EPA / NIEHS).
# Inconclusive results are not listed. Active and inactive are the calls of the source. Rule for the calls, unless noted: active = hit-call score of the fitted dose curve at least 0.9, where 1 is the maximum; inconclusive = response in the unintended direction; inactive = score below 0.9.
# Tests used:
# [1] = ATG_TCF_b_cat_CIS: Attagene CIS-FACTORIAL HepG2 Assay for human T-Cell-Factor with beta-catenin (TCF/b-cat) (AID 2282965; active = hit-call score of the fitted dose curve at least 0.9, where 1 is the maximum; inactive = score below 0.9); details: HepG2 TCF/beta-catenin cis-reporter transcription, actives raise or lower the signal
# Method in brief: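 Measured: reporter mRNA in HepG2 transiently transfected with cis-promoter reporter units, 24 h after chemical addition. Fitting was bidirectional, DMSO as negative control.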
# [2] = ATG_TGFb_CIS: Attagene CIS-FACTORIAL HepG2 Assay for human Transforming Growth Factor (TGF) (AID 2282967; active = hit-call score of the fitted dose curve at least 0.9, where 1 is the maximum; inactive = score below 0.9); details: HepG2 Attagene CIS TGFb reporter, mRNA transcription; actives raise or lower the signal
# Method in brief: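 Endogenous TGFB1-linked transcription factor activity read as reporter mRNA via RT-PCR and capillary electrophoresis, 24 h after dosing transiently transfected HepG2 cells. Gain or loss of signal fitted relative to DMSO.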
# [3] = biological target: Estrogen receptor (Homo sapiens) (UniProt P03372); assay: ATG_ERa_TRANS: Attagene TRANS-FACTORIAL HepG2 Assay for human Estrogen Receptor alpha (ERa) (AID 2282970); details: HepG2 Attagene TRANS ERa GAL4 reporter, mRNA
# Method in brief: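 Transfected HepG2 cells carrying GAL4-UAS-driven reporter units were dosed for 24 hours. Total RNA was reverse-transcribed, reporter sequences PCR-amplified, FAM-labelled, HpaI-digested and resolved by capillary electrophoresis. Increases over DMSO control defined activity.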
# [4] = biological target: X-box-binding protein 1 (Homo sapiens) (UniProt P17861); assay: ATG_Xbp1_CIS: Attagene CIS-FACTORIAL HepG2 Assay for human X-box Binding Protein 1 (XBP1) (AID 2282972; active = hit-call score of the fitted dose curve at least 0.9, where 1 is the maximum; inactive = score below 0.9); details: HepG2 XBP1 cis-element reporter, Attagene multiplex; actives raise or lower the signal
# Method in brief: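 Changes in reporter transcript abundance, read by RT-PCR and capillary electrophoresis, reflect endogenous transcription factor activity. Transfected HepG2 cells received compound for 24 hours; DMSO defined baseline for bidirectional analysis.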
# [5] = ATG_M_19_TRANS: Attagene TRANS-FACTORIAL HepG2 Assay for M19 Transcription Factor (Internal Marker) (AID 2282974); details: HepG2 Attagene TRANS-FACTORIAL M19 internal marker reporter
# Method in brief: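 After transfection of HepG2 with GAL4-UAS-driven reporter constructs, cells are dosed for 24 h. Total RNA is reverse-transcribed, reporter sequences PCR-amplified and labelled, then HpaI-digested and sized by capillary electrophoresis.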
# [6] = ATG_GAL4_TRANS: Attagene TRANS-FACTORIAL HepG2 Assay for GAL4 (Internal Marker) (AID 2282976); details: HepG2 Attagene TRANS GAL4 internal marker reporter
# Method in brief: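 Fluorescence from capillary electrophoresis of labelled RT-PCR products quantifies reporter mRNA induction after 24 h dosing of HepG2 cells carrying transfected GAL4-UAS reporter transcription units. Vehicle DMSO serves as baseline.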
# [7] = biological target: Estrogen-related receptor gamma (Homo sapiens) (UniProt P62508); assay: ATG_ERRg_TRANS: Attagene TRANS-FACTORIAL HepG2 Assay for human Estrogen-Related Receptor gamma (ERRg) (AID 2282977); details: HepG2 Attagene TRANS reporter, ERRg transactivation;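 note: hits increase reporter signal over DMSO so potencies reflect activators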
# Method in brief: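 Exogenous NR-Gal4 chimera activity was assessed in HepG2 cells bearing transfected GAL4-UAS reporters. After 24 h dosing, total RNA underwent RT-PCR, fluorescent primer extension and HpaI digestion before capillary electrophoresis, with gain of signal scored against DMSO.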
# [8] = biological target: Transcriptional activator Myb (Homo sapiens) (UniProt P10242); assay: ATG_Myb_CIS: Attagene CIS-FACTORIAL HepG2 Assay for human Myeloblastosis (Myb) Proto-Oncogene Transcription Factor (AID 2282986; active = hit-call score of the fitted dose curve at least 0.9, where 1 is the maximum; inactive = score below 0.9); details: HepG2 Attagene CIS-FACTORIAL Myb reporter transcription; actives raise or lower the signal
# Method in brief: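 Endogenous transcription factor activity at a Myb-responsive cis element is reported in human liver HepG2 cells after 24 h chemical treatment. Reporter mRNA is detected by RT-PCR and capillary electrophoresis fluorescence, with DMSO as baseline.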
# [9] = ATG_VDRE_CIS: Attagene CIS-FACTORIAL HepG2 Assay for human Vitamin D Receptor Element (VDRE) (AID 2282968; active = hit-call score of the fitted dose curve at least 0.9, where 1 is the maximum; inactive = score below 0.9); details: HepG2 VDRE cis-reporter transcription, actives raise or lower the signal
# Method in brief: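 Measures endogenous factor activity through cis-element-driven reporter transcripts in transiently transfected HepG2. Cells are treated 24 h; reporter mRNA is quantified by RT-PCR and capillary electrophoresis; fitting is bidirectional.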
# [10] = biological target: Glucocorticoid receptor (Homo sapiens) (UniProt P04150); assay: ATG_GR_TRANS: Attagene TRANS-FACTORIAL HepG2 Assay for human Glucocorticoid Receptor (GR) (AID 2282978); details: HepG2 Attagene TRANS GR reporter, mRNA transcription;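 note: activators score as hits since higher reporter transcript over DMSO is fitted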
# Method in brief: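 Multiplexed TRANS reporter system, HepG2; 24 h exposure; RNA → oligo(dT) RT → reporter-specific PCR → 6-FAM primer extension → HpaI cut → CE fluorescence. Gain-of-signal vs DMSO.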
# [11] = biological target: Bile acid receptor (Homo sapiens) (UniProt Q96RI1); assay: ATG_FXR_TRANS: Attagene TRANS-FACTORIAL HepG2 Assay for Farnesoid X Receptor (FXR) (AID 2282979); details: HepG2 Attagene TRANS FXR-GAL4 reporter transcription;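 note: hits raise reporter mRNA above DMSO so AC50 marks FXR activation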
# Method in brief: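 Chimeric FXR-GAL4 activity in transiently transfected human HepG2 liver cells is scored as induction of reporter mRNA after 24 h of dosing. Detection uses RT-PCR with fluorescent labelling and capillary electrophoresis, with DMSO serving as baseline.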
# [12] = biological target: Oxysterols receptor LXR-beta (Homo sapiens) (UniProt P55055); assay: ATG_LXRb_TRANS: Attagene TRANS-FACTORIAL HepG2 Assay for human Liver X Receptor beta (LXRb) (AID 2282981); details: HepG2 Attagene TRANS GAL4-LXRb reporter, mRNA
# Method in brief: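 After 24 h of chemical treatment, transfected HepG2 cells yield total RNA; reporter cDNA is PCR-amplified, FAM-labelled, HpaI-cut and run on capillary electrophoresis. Signal reflects chimeric LXRb-Gal4 activity on GAL4-UAS reporters.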
# [13] = ATG_M_06_TRANS: Attagene TRANS-FACTORIAL HepG2 Assay for M06 Transcription Factor (Internal Marker) (AID 2282983); details: HepG2 Attagene TRANS M06 internal marker reporter;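 note: reporter transcript level by RT-PCR then capillary electrophoresis fluorescence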
# Method in brief: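 Human liver HepG2 cells bearing transiently transfected chimeric NR-GAL4 reporter units were treated with chemicals for 24 h. Total RNA was reverse-transcribed, reporter sequences amplified and labelled, then quantified by capillary electrophoresis. Activity was fitted upward relative to DMSO.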
# [14] = ATG_M_32_TRANS: Attagene TRANS-FACTORIAL HepG2 Assay for M32 Transcription Factor (Internal Marker) (AID 2282984); details: HepG2 Attagene TRANS M32 internal marker reporter;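 note: transcript level of a background control reporter unit measured by RT-PCR and capillary electrophoresis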
# Method in brief: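 Cell-based TRANS-format assay in HepG2: exogenous chimeric GAL4 reporter units transiently expressed, compounds applied 24 h. Reporter mRNA detected by RT-PCR plus capillary electrophoresis; this readout is an internal background marker.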
# [15] = biological target: Nuclear receptor subfamily 4 group A member 2 (Homo sapiens) (UniProt P43354); assay: ATG_NURR1_TRANS: Attagene TRANS-FACTORIAL HepG2 Assay for human Nuclear Receptor Related Protein 1 (NURR1) (AID 2282985); details: HepG2 Attagene TRANS reporter, mRNA readout
# Method in brief: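 Measures transcriptional activation by an exogenous NR-Gal4 chimera in transfected HepG2 liver cells. After 24 h, reporter RNA is reverse-transcribed, amplified and resolved by capillary electrophoresis; DMSO defines baseline.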
# [16] = biological target: Oxysterols receptor LXR-alpha (Homo sapiens) (UniProt Q13133); assay: ATG_LXRa_TRANS: Attagene TRANS-FACTORIAL HepG2 Assay for human Liver X Receptor alpha (LXRa) (AID 2282980); details: HepG2 Attagene TRANS reporter, LXRa transactivation
# Method in brief: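 Transient HepG2 transfectants, 24 h dosing, RT-PCR/CE mRNA reporter quantitation; gain-of-signal vs DMSO.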
# [17] = biological target: Hepatocyte nuclear factor 4-alpha (Homo sapiens) (UniProt P41235); assay: ATG_HNF4a_TRANS: Attagene TRANS-FACTORIAL HepG2 Assay for human Hepatocyte Nuclear Factor 4 alpha (HNF4a) (AID 2282982); details: HepG2 HNF4a transactivation reporter, mRNA readout
# Method in brief: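 Multiplexed reporter assay: transfected HepG2, 24 h exposure, total RNA → oligo(dT) RT → PCR → 6-FAM extension → HpaI digest → CE fluorescence. DMSO = negative control.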
# [18] = biological target: Nuclear receptor subfamily 1 group I member 3 (Homo sapiens) (UniProt Q14994); assay: ATG_CAR_TRANS: Attagene TRANS-FACTORIAL HepG2 Assay for human Constitutive Androstane Receptor (CAR) (AID 2282969); details: HepG2 Attagene TRANS-FACTORIAL CAR reporter;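 note: activators raise reporter mRNA above DMSO so AC50 marks induction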
# Method in brief: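 Signal is reporter mRNA induction relative to DMSO, measured 24 h after dosing by RT-PCR with fluorescent primer extension and capillary electrophoresis. Human HepG2 liver cells carried transiently transfected chimeric NR-Gal4/GAL4-UAS reporter constructs.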
# [19] = biological target: Steroid hormone receptor ERR1 (Homo sapiens) (UniProt P11474); assay: ATG_ERRa_TRANS: Attagene TRANS-FACTORIAL HepG2 Assay for human Estrogen-Related Receptor alpha (ERRa) (AID 2282971); details: HepG2 Attagene TRANS reporter, ERRa transactivation
# Method in brief: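 HepG2 cells were transiently transfected with multiple GAL4-UAS reporter units, then dosed with compound for 24 h. Total RNA was reverse-transcribed, reporter cDNA PCR-amplified and fluorescently labelled, and fragments resolved by capillary electrophoresis; induction was compared with DMSO.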
# X-box-binding protein 1 (Homo sapiens), sequence (P17861 whole entry, looked up): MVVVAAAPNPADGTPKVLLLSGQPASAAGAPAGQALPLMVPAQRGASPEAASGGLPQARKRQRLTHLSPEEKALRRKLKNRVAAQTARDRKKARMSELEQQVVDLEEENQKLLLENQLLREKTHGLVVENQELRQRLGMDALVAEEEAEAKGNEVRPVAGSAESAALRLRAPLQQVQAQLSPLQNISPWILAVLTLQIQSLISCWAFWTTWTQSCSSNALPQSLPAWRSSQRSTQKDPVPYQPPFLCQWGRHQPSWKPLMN
# Bile acid receptor (Homo sapiens), sequence (Q96RI1 whole entry, looked up, the tested form may be a part): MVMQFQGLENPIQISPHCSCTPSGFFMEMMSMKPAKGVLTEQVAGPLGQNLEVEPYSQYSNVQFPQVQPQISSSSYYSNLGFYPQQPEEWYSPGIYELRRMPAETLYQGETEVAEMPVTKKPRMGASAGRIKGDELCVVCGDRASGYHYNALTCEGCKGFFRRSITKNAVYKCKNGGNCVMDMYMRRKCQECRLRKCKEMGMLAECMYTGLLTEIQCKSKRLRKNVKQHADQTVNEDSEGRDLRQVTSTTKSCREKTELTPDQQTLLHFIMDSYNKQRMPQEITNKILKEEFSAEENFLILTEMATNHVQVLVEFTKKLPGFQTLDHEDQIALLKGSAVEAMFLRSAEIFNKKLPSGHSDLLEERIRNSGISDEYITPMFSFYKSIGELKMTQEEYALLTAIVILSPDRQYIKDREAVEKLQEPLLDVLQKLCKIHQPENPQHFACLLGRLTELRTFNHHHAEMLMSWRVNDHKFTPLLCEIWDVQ
# Estrogen receptor (Homo sapiens), sequence (P03372 whole entry, looked up, the tested form may be a part): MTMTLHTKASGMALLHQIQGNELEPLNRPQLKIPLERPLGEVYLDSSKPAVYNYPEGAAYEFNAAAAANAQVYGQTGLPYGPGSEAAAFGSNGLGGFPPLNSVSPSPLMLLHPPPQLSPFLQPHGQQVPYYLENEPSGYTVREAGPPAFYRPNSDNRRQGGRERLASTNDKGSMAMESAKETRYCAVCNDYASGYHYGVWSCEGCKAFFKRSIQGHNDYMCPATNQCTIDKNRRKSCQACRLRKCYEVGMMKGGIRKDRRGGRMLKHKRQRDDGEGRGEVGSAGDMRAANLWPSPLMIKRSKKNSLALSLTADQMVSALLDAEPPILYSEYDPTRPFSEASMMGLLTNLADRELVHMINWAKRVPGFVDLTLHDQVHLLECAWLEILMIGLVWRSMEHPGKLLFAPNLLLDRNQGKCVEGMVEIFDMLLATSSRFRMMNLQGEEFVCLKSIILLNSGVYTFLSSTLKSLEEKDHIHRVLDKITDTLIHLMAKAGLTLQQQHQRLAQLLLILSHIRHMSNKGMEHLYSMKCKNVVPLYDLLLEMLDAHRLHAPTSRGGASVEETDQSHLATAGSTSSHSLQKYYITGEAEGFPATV
# Nuclear receptor subfamily 4 group A member 2 (Homo sapiens), sequence (P43354 whole entry, looked up, the tested form may be a part): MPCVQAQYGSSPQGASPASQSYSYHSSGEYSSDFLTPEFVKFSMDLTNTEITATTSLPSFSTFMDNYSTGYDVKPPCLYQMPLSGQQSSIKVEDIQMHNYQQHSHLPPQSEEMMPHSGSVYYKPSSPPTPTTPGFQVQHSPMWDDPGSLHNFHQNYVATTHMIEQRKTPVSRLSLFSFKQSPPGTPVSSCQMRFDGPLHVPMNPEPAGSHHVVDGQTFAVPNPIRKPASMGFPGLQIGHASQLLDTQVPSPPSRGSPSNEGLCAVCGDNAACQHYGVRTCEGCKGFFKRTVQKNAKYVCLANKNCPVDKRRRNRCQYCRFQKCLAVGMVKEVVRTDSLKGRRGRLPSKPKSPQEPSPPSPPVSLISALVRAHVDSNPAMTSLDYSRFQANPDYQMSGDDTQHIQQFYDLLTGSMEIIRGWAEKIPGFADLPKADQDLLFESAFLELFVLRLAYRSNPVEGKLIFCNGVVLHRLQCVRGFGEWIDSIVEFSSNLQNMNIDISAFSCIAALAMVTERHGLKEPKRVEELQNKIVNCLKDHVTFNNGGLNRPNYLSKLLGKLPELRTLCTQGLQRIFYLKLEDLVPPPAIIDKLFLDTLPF
# Oxysterols receptor LXR-beta (Homo sapiens), sequence (P55055 whole entry, looked up, the tested form may be a part): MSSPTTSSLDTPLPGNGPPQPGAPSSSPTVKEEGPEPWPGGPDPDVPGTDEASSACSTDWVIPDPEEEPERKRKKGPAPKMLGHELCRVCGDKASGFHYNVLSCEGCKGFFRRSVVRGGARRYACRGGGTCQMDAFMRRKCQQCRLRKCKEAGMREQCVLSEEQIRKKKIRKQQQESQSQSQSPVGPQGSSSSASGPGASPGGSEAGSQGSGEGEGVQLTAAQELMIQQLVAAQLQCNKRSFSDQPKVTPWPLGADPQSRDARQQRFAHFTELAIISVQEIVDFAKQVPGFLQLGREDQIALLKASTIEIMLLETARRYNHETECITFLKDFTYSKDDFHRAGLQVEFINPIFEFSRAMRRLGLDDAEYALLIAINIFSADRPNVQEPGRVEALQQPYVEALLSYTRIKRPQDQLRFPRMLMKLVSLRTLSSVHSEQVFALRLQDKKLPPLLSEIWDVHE
# Transcriptional activator Myb (Homo sapiens), sequence (P10242 whole entry, looked up): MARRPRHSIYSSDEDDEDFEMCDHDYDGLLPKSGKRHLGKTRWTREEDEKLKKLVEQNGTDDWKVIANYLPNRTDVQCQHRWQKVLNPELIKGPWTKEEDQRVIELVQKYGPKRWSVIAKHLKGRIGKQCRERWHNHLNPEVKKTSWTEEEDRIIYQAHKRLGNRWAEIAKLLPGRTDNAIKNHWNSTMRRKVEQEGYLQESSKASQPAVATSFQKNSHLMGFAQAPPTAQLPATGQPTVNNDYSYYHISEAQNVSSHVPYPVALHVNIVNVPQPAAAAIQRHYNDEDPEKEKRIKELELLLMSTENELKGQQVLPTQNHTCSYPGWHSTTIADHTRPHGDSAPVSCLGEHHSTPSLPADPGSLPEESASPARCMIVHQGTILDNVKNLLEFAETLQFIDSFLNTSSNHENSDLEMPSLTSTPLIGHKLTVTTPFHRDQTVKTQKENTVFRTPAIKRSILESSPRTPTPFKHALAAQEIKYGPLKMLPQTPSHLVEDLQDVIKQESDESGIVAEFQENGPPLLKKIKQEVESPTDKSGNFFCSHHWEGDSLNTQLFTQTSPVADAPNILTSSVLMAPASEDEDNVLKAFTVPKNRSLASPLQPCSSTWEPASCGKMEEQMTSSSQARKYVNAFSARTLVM
# Oxysterols receptor LXR-alpha (Homo sapiens), sequence (Q13133 whole entry, looked up): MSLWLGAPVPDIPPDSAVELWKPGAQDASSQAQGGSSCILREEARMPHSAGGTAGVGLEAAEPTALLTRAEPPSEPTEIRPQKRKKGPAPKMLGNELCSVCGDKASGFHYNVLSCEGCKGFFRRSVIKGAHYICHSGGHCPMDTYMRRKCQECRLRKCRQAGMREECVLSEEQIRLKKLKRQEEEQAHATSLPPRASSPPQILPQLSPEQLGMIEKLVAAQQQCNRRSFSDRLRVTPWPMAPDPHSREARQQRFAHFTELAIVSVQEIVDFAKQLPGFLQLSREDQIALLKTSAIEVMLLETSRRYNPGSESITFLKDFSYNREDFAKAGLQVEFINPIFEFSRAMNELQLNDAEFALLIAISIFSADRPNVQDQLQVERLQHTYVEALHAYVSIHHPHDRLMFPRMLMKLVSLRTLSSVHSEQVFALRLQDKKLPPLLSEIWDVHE
# Glucocorticoid receptor (Homo sapiens), sequence (P04150 whole entry, looked up): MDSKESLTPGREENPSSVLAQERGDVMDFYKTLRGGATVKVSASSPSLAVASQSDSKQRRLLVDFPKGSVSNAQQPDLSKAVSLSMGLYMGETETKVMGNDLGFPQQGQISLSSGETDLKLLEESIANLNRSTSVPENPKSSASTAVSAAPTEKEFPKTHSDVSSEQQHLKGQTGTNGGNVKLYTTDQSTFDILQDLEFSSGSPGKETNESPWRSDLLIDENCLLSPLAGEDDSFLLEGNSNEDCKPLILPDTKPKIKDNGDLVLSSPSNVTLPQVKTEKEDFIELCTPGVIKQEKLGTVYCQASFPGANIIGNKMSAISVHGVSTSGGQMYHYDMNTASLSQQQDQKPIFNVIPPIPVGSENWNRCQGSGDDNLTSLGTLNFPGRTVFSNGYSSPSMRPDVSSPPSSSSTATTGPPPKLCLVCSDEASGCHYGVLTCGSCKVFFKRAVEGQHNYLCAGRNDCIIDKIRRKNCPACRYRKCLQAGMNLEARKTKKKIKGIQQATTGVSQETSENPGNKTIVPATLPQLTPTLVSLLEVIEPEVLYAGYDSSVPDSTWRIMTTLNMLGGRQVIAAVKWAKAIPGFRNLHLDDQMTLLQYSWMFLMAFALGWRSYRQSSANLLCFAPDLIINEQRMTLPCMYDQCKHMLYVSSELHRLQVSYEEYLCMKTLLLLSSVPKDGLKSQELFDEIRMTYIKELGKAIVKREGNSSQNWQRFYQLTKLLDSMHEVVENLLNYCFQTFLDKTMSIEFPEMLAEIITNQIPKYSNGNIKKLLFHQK
# Estrogen-related receptor gamma (Homo sapiens), sequence (P62508 whole entry, looked up, the tested form may be a part): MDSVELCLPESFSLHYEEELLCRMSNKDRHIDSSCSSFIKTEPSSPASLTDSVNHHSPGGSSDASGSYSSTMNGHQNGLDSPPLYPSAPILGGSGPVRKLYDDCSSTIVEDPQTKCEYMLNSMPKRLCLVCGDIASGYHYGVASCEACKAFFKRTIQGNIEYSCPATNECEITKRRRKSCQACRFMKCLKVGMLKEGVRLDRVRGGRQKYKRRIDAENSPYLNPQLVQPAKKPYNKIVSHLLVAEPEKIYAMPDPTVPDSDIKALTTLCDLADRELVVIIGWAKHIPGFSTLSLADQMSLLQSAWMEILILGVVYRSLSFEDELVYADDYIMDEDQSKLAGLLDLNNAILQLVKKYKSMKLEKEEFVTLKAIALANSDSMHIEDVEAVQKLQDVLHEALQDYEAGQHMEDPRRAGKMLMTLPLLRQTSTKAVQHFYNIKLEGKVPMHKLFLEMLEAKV
smiles,measurement,setting,value
CCCCCCCCCCCCCCCCCC(=O)O,outcome,[1],inactive
same,outcome,[2],inactive
same,AC50,[3],25.9 µM (active)
same,outcome,[4],inactive
same,outcome,[5],inactive
same,outcome,[6],inactive
same,outcome,[7],inactive
same,outcome,[8],inactive
Cc1nc(C)nc(N2C[C@@H](C)N(c3ccnc([C@@H](C)O)n3)[C@@H](C)C2)n1,outcome,[1],inactive
same,outcome,[9],inactive
same,outcome,[4],inactive
same,outcome,[6],inactive
same,outcome,[7],inactive
same,outcome,[10],inactive
same,outcome,[11],inactive
same,outcome,[12],inactive
same,outcome,[13],inactive
same,outcome,[14],inactive
same,outcome,[8],inactive
COc1ccc(S(=O)(=O)N2C(=O)[C@@](c3ccccc3OC)(N3C[C@H](O)C[C@H]3C(=O)N(C)C)c3cc(Cl)ccc32)c(OC)c1,AC50,[1],42.1 µM (active)
same,AC50,[9],19.8 µM (active)
same,AC50,[4],69.5 µM (active)
same,outcome,[5],inactive
same,outcome,[15],inactive
same,AC50,[8],163 µM (active)
Cc1oc(-c2ccccc2)nc1CCOc1cccc2c1ccn2CCC(=O)O,outcome,[1],inactive
same,outcome,[9],inactive
same,outcome,[4],inactive
same,outcome,[5],inactive
same,outcome,[10],inactive
same,outcome,[12],inactive
same,outcome,[14],inactive
same,outcome,[15],inactive
same,outcome,[8],inactive
C1CCC(SSC2CCCCC2)CC1,outcome,[1],inactive
same,outcome,[2],inactive
same,outcome,[9],inactive
same,outcome,[4],inactive
same,outcome,[16],inactive
same,outcome,[12],inactive
same,outcome,[13],inactive
same,outcome,[8],inactive
COC(=O)c1ccc(O)cc1,outcome,[1],inactive
same,outcome,[2],inactive
same,outcome,[9],inactive
same,outcome,[4],inactive
same,outcome,[16],inactive
same,outcome,[12],inactive
same,outcome,[13],inactive
same,outcome,[14],inactive
same,outcome,[15],inactive
same,outcome,[8],inactive
O=C(N[C@@H](Cc1ccccc1)[C@@H](O)C(=O)N1C[C@@H](O)[C@@H](O)C1)c1cc2cc(Cl)ccc2[nH]1,outcome,[1],inactive
same,outcome,[9],inactive
same,outcome,[3],inactive
same,AC50,[4],151 µM (active)
same,outcome,[6],inactive
same,outcome,[10],inactive
same,outcome,[13],inactive
same,outcome,[14],inactive
same,outcome,[8],inactive
CCCCN(CCCC)CCCC,outcome,[1],inactive
same,outcome,[2],inactive
same,outcome,[9],inactive
same,outcome,[3],inactive
same,outcome,[4],inactive
same,outcome,[17],inactive
same,outcome,[13],inactive
same,outcome,[14],inactive
same,outcome,[15],inactive
same,outcome,[8],inactive
Cc1ccccc1Cl,outcome,[1],inactive
same,outcome,[2],inactive
same,outcome,[9],inactive
same,outcome,[3],inactive
same,outcome,[4],inactive
same,outcome,[11],inactive
same,outcome,[16],inactive
same,outcome,[12],inactive
same,outcome,[13],inactive
same,outcome,[8],inactive
Cc1ccc(C)c(O)c1C,outcome,[1],inactive
same,outcome,[9],inactive
same,outcome,[18],inactive
same,outcome,[3],inactive
same,outcome,[4],inactive
same,outcome,[17],inactive
same,outcome,[13],inactive
same,outcome,[8],inactive
CC1(C)CC(N=C=O)CC(C)(CN=C=O)C1 (stereo not drawn),outcome,[1],inactive
same,outcome,[9],inactive
same,outcome,[4],inactive
same,outcome,[11],inactive
same,outcome,[12],inactive
same,outcome,[13],inactive
same,outcome,[14],inactive
same,outcome,[15],inactive
same,outcome,[8],inactive
Nc1ccc2c(c1)C(=O)c1ccccc1C2=O,outcome,[1],inactive
same,outcome,[18],inactive
same,outcome,[4],inactive
same,outcome,[12],inactive
same,outcome,[13],inactive
same,outcome,[15],inactive
same,outcome,[8],inactive
CCOC(=O)CCC(=O)OCC,outcome,[1],inactive
same,outcome,[9],inactive
same,outcome,[19],inactive
same,outcome,[4],inactive
same,outcome,[13],inactive
same,outcome,[8],inactive
CC(=O)C(C)=CC1C(C)=CCCC1(C)C (stereo not drawn),outcome,[1],inactive
same,outcome,[4],inactive
same,outcome,[6],inactive
same,outcome,[13],inactive
same,outcome,[14],inactive
same,outcome,[15],inactive
same,outcome,[8],inactive
